# Source: PubChem
# In the library only some 1.9% were active in any assay of this set; here they are far more common.
# Menin-MLL FL inh – inhibitors of human menin-MLL interaction, wild-type MLL peptide; Fluorescence polarization, fluorescein-MLL peptide displacement from menin; 290,000 tested, under 10 active; AID 1766; FP activity change, % at 61.4 µM; active = well fitted curve in the direction sought with a large enough effect in the polarisation, not every such curve was filed as active; inconclusive = small, poorly fitted or top-dose-only effect, or effect the other way, or a change in a side signal; inactive = no such curve, though single readings can be large or run the other way; the % refers to the polarisation; also: % of control where 0% means no effect
# Menin-MLL TR inh – inhibitors of human menin-MLL interaction, mutant MLL peptide | AID 1768 | 0.23% of 270,000 active | Menin + Texas Red MLL mutant peptide, fluorescence polarization | Potency, µM (highest dose often 61.6 µM), for the others: at the top dose FP activity change, negative = inhibition, hits mostly inhibitors; active = well fitted inhibition curve with a large enough effect in the polarisation, with a control signal flat, not every such curve was filed as active; inconclusive = small, poorly fitted or top-dose-only effect, or effect the other way, or a change in a side signal; inactive = no such curve, though single readings can be large or run the other way; the % refers to the polarisation; also: potency is read from the fitted curve at half-maximal effect; % of control where 0% means no effect
# ClpP mod – qHTS Assay for Activators of ClpP; ATP-dependent Clp protease proteolytic subunit (Bacillus subtilis (strain 168)), P80244; purified B. subtilis ClpP, FRET peptide cleavage, 20 min; Potency, µM (doses to about 57.5 µM), inactives show at the highest dose activity change, negative = active; 1.9% of 340,000 active; active = well fitted falling curve with a large enough effect; inconclusive = small, poorly fitted or top-dose-only effect; inactive = no such curve, though single readings can be large or run the other way; also: potency is read from the fitted curve at half-maximal effect; the source files actives as falling curves though it sought activators and does not explain the sign; nearly all actives have a fitted effect of over 65% in size
# Target sequence (P80244 whole entry, looked up): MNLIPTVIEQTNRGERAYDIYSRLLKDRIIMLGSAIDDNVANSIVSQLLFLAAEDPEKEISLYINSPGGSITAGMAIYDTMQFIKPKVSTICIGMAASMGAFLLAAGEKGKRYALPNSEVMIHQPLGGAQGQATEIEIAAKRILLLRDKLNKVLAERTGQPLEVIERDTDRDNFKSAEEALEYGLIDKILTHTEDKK
#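 Purified B. subtilis ClpP, 10 microg/mL final in Tris/HCl pH8 with KCl, BSA, glycerol and Tween-20, cleaved an Abz/nitrotyrosine-quenched decapeptide. Fluorescence (ex 320, em 430) was read at 0 and 20 min at room temperature. Delta was normalized to 5.8 microM ADEP and DMSO/no-enzyme controls.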
# MLL CXXC-DNA inh – inhibitors of human MLL CXXC domain-DNA interaction | Potency, µM (doses to about 115 µM), inactives show at the top dose activity change, negative = inhibition, hits mostly inhibitors | AID 2662 | MLL-CXXC / FITC-HOXA9 DNA fluorescence polarization | 0.037% of 290,000 active | Q03164; active = well fitted inhibition curve with a large enough effect in the polarisation, with a control signal flat, not every such curve was filed as active; inconclusive = small, poorly fitted or top-dose-only effect, or effect the other way, or a change in a side signal; inactive = no such curve, though single readings can be large or run the other way; the % refers to the polarisation; also: potency is read from the fitted curve at half-maximal effect
#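 Fluorescence polarization: 7 uM MLL-CXXC (stock) preincubated 5 min with compounds, then 50 nM fluorescein-HOX-A9 DNA (stock) added; 30 min ambient. Buffer 50 mM Tris-HCl pH 7.5, 50 mM NaCl, 1 mM DTT, 0.05% BSA.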
# PINK1 modulator – PINK1 expression modulation. PINK1 immunofluorescence, high-content cytometry, 24 h. Potency, µM (top dose mostly 76.6 µM), for inactives: at the highest dose activation (PINK1 increase), usual class: activators. 0.2% of 410,000 active; active = well fitted activation curve with a large enough effect; inconclusive = small, poorly fitted or top-dose-only effect; cell line not stated here; also: potency is read from the fitted curve at half-maximal effect; % of control where 0% means no effect; nearly all actives have a fitted effect of over 65% in size
#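 Decision-based qHTS: stable cells, 24 h exposure to five compound concentrations, CCCP as control. Fixed cells stained for PINK1 plus nuclear, mitochondrial and cell markers, cytometer read.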
# Epigenetic reg – epigenetic control regulation, reporter derepression | murine LDR cells, GFP reporter derepression, 30 h | 0.2% of 280,000 active | Potency, µM (series often up to 53.9 µM), inactives show top-dose GFP activation, usual class: activators | AID 1865; active = well fitted activation curve with a large enough effect; inconclusive = small, poorly fitted or top-dose-only effect; also: potency is read from the fitted curve at half-maximal effect; % of control where 0% means no effect; nearly all actives have a fitted effect of over 60% in size
#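 Readout is the number of GFP-expressing murine LDR cells, counted by cytometry following washing. Cells were treated with compound for 30 h at 37 C; the stably integrated CMV-GFP locus is normally silent.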
# Starred values were filed as active, the others as inactive; ? = inconclusive; . = not tested or not shown; [ ] = another dose, or the depositor's remark.
SMILES,Menin-MLL FL inh,Menin-MLL TR inh,ClpP mod,MLL CXXC-DNA inh,PINK1 modulator,Epigenetic reg
Cc1cc(N2CCN(C(=O)c3ccco3)CC2)n2nc(-c3cccc(Cl)c3)cc2n1,0,1%,35µM*,0%,9%[38.3 µM],-9%
COc1ccccc1NC(=S)N(C(C)C)C(C)c1ccccn1 (configuration not stated),3,5%,-22%,5%,3%,0%
CCc1cc2c3c(c(=O)oc2cc1O)CCCC3,-1,14%,10µM*,-4%,0%,0%
COc1ccc(-c2cn3cccnc3n2)cc1NC(=O)CC(C)C,3,?,28µM*,6%,3%[38.3 µM],-1%
Cc1cccc(NC(=O)C[n+]2cccc(C)c2)c1,-4,7%,1%,4%,-1%,.
Cc1oc2ccccc2c1CC(=O)NCCCN(C)C,3,.,-1%,-20%,3%,-1%
CCn1c2ccccc2c2cc(CN3CCN(Cc4ccc(OC)c(OC)c4)CC3)ccc21,.,.,?,.,0%,-2%
Oc1ccc(-c2cn3cc(C(F)(F)F)ccc3n2)cc1,2,10%,28µM*,9%,-2%,-1%
Cc1ccc2[nH]c3nc(NN)nnc3c2c1,-7,11%,28µM*,17%,6%,.
COc1ccc(NC(=O)C(c2ccccc2F)n2c(=O)c(-c3cc4ccccc4[nH]3)nc3ccccc32)cc1 (configuration not stated),.,.,-2%,.,.,.
O=C(Nc1cccc(C(F)(F)F)c1)c1cccnc1NCCc1ccccc1,-1,?,28µM*,9%,-2%,4%
CCCCn1c(=O)nc2n(-c3ccc(Br)cc3)c3ccccc3cc-2c1=O,.,.,-30%,.,0%,9%
Cc1c(CCC(C)C)c(=O)n2c([nH]c3ccccc32)c1C#N,2,-13%,3.2µM*,-7%,1%,-1%
Cc1nc2ccccc2nc1CN1CCOc2ccc(C(C)(O)COc3ccccc3)cc2C1 (configuration not stated),.,.,.,.,2%,.
COCCCNC(=O)c1sc2nc(C)c(C(=O)Nc3ccc(Cl)cc3)c(-c3ccc(Br)cc3)c2c1N,.,.,7%,.,10%,-3%
O=C(Nc1cccc2c1CCCC2)c1cc([N+](=O)[O-])cc([N+](=O)[O-])c1,2,?,28µM*,9%,?,2%
CCOC(=O)c1nn(-c2ccccc2C)c2nc(Nc3ccccc3)cc(=O)n12,8,-11%,-8%,3%,12%,-1%
COC(=O)c1c(NC(=O)c2ccoc2C)sc2c1CCC2,4,0%,32µM*,-13%,5%,1%
Cc1ccc2c(n1)sc1c(N)ncnc12,1,-13%,32µM*,-13%,-1%,-1%
CC(C)C[C@@H](C=O)NC(=O)[C@H](CC(C)C)NC(=O)[C@H](CC(C)C)NC(=O)OCc1ccccc1,.,.,.,.,.,1.3µM*
Cc1cccc(C)c1NC(=O)CNC(=O)c1ccc(COc2ccccc2)o1,.,.,1%,.,0%,.
CCc1ccc(CNC(=O)CCCn2ccc3cc(S(=O)(=O)N4CCCC4)ccc32)cc1,.,.,-6%,.,1%,4%
O=C(Cn1ncn2c(cc3ccccc32)c1=O)NCCC1=CCCCC1,-2,-8%,22µM*,-3%,0%[38.3 µM],2%
O=C(Nc1ccc(-c2nc3cc(Cl)ccc3c(=O)o2)cc1)c1ccco1,-3,34%,0%,11%,-1%,1%
NC(=O)c1c(C(F)(F)F)cc(-c2ccccc2)nc1NCCO,7,24%,22µM*,1%,0%,-1%
SMILES,Menin-MLL FL inh,Menin-MLL TR inh,ClpP mod,MLL CXXC-DNA inh,PINK1 modulator,Epigenetic reg
O=C(O)c1ccc(S(=O)(=O)N2CCC3(CC2)CC(=O)c2ccccc2O3)cc1,.,.,32µM*,.,0%,.
COc1cc(OC)cc(C(=O)N2CCCC(n3cc(C(=O)NCC(C)C)nn3)C2)c1 (configuration not stated),.,.,.,.,0%,.
O=S(=O)(c1ccc2c(c1)CCCC2)N1CCN(c2nc(-c3ccccc3)nc3ccccc23)CC1,.,.,-7%,.,0%,.
O=C(NCc1ccc(F)cc1)c1ccc(S(=O)(=O)Nc2cccc(C(F)(F)F)c2)cc1,3,?,14µM*,2%,24%,-1%
COc1ccc(CNC(=O)c2ccc(NC(=O)N3CCSc4ncccc43)cc2)cc1,.,.,?,.,3%,1%
COc1ccc(C)cc1NC(=O)Cn1c(=O)c(C(F)(F)F)nc2ccccc21,.,.,7%,.,2%,-1%
CCN(CC)c1ccc2cc(-c3nc(-c4ccccc4F)no3)c(=O)oc2c1,.,.,25µM*,.,3%,13µM*
CCn1cc(S(=O)(=O)c2ccc(C)cc2C)c(=O)c2cc(F)c(N3CCCC3)cc21,.,.,32µM*,.,-1%,0%
CCCCc1c(C)c2ccc(OCC(C)=O)cc2oc1=O,6,6%,4µM*,1%,-2%,1%
CCOc1cccc(CN2CCC(n3cc(C(=O)N4CCCCC4)nn3)CC2)c1O,.,.,.,.,-1%,.
O=C(NCCCSc1ccccc1)c1cc(Cl)ccc1O,.,.,4%,-20%,18µM*,.
Cc1ccc2nc(COc3ccccc3NC(=O)C(C)(C)C)cc(=O)n2c1,.,.,25µM*,.,1%,12%
O=C(C[n+]1ccc(-c2nnc3n2CCC3)cc1)c1ccc(Cl)c(Cl)c1,-2,-19%,28µM*,14%,1%,0%
COc1cc(COc2ccc3c(C)c(Cc4ccccc4)c(=O)oc3c2C)cc(OC)c1OC,-1,-21%,16µM*,-7%,0%,0%
COC(=O)c1ccc(C(=O)OC)c(NC(=O)CCC(=O)O)c1,-2,3%,28µM*,-3%,2%[38.3 µM],1%
FC(F)(F)c1cccc(N2CCN(C(=S)NC3CCCCC3)CC2)c1,4,15%,0%,6%,32µM*,-1%
COc1ccc(-c2csc(NC(=O)CS(=O)(=O)c3ccccc3)n2)cc1OC,.,.,0%,.,3%,.
O=C(Nc1ccc(SC(F)F)cc1)c1cc(-c2ccncc2)nc2ccccc12,.,.,-5%,.,26%,.
CCCCN(CC)CCNC(=O)c1cc2c(-c3ccc(Cl)cc3)nn(C)c2s1,1,18µM*,4%,-1%,-2%,2%
Cc1cc2oc(C(=O)NC3CCS(=O)(=O)C3)c(C)c2cc1C (configuration not stated),1,-2%,28µM*,-2%,2%,-1%
